According to the supplement of paper PMC11417369:
± gives the standard deviation of the averaged measurements. Over roughly 25,000 sequences, “ln(normalized median fluorescence intensity)” has its median near 10; the highest 2% begin near 12. The list comes from a sample in which the highest values are over-represented; it also holds similar and randomly drawn sequences.

Each sequence was assayed on PfAP2-G AP2 domain (GST-tagged) (assay: gcPBM binding intensity (ln(normalized median fluorescence intensity)); higher = stronger DNA binding).
How it was run: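 An Agilent 4 × 180k array carrying primer-extended double-stranded 36-bp intergenic genomic probes and negative controls received GST-tagged P. falciparum DNA-binding domains expressed in E. coli, about 25 μg on average, for 1 h. The binding buffer contained 1× PBS, 1% milk, 0.2 mg/ml BSA, 0.5% salmon testes DNA and 0.03% Triton X-100. Binding intensity is the top Masliner-normalised natural-log median intensity across replicate spots of either probe orientation, read after Alexa488 anti-GST antibody staining and a 488 nm scan.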
With “TTTCCCTTAAATTAATGTACATAAATTGAAAATACC [XGTACX_site1602]” the “gcPBM binding intensity (ln)” value was 11.3 ± 0.77. For “ACAATAAAGAAGTGTACACATATATCAATAAAAAAA [CACACA_site5228]”, the “gcPBM binding intensity (ln)” value was 11.6 ± 0.95. For “CCACATATACAAAACACACACACAACGTTTTAATAA [CACACA_site1978]”, the “gcPBM binding intensity (ln)” value was 10.1 ± 0.16. “CACAAATATACAAATACACACAAATATACACATATA [CACACA_site7176]” was tested, and the “gcPBM binding intensity (ln)” value was 10.2 ± 0.085. For “ATTAAAGTTATAAATTCACACATGTAAATGTATTTA [CACACA_site5279]”, the “gcPBM binding intensity (ln)” value was 9.85 ± 0.11. “TACTATGCCCCATATAAACACACAAATAAAAAGAAT [CACACA_site8857]” was tested, and the “gcPBM binding intensity (ln)” value was 10.2 ± 0.21. For “ATTTTCTTATATATATTTTGTATATATTTTGTACAT [CACACA_negctrl_site1496]”, the “gcPBM binding intensity (ln)” value was 10.5 ± 0.39. In the case of “CAAAAGTAAGCACGCACACACAACATGAAATAAACT [CACACA_site6223]”, the “gcPBM binding intensity (ln)” value is reported as 10.29 ± 0.078. “TTTGTATAATACATGTGTACGTATTTTTATATAAAT [XGTACX_site8656]” was tested, and the “gcPBM binding intensity (ln)” value was 11.6 ± 0.95. For “TATAATATGTTTGATGGTACACGTAAACACCTTGCA [XGTACX_site1643]”, the “gcPBM binding intensity (ln)” value was 11.1 ± 0.68. For “TACACACATTACAGATGTACATAAAATTAAAAAAAT [XGTACX_site1804]”, the “gcPBM binding intensity (ln)” value was 11.3 ± 0.71. In the case of “ATATAATAAACGTGTACACAATTAAATTATTATATA [CACACA_site5017]”, the “gcPBM binding intensity (ln)” value is reported as 11.7 ± 1.1. For “CCTTATACGATATTATGTACGCATATGTGCATTTTT [XGTACX_site1570]”, the “gcPBM binding intensity (ln)” value was 11.5 ± 1. “ATCTTAGTTGAAATATAGAATTTATAATAAAAGTTA [GTGCAC_negctrl_site122]” was tested, and the “gcPBM binding intensity (ln)” value was 9.595 ± 0.064. In the case of “GAACCGTGCAAATGTTGTACACTTTAAAAATATTCT [XGTACX_site4488]”, the “gcPBM binding intensity (ln)” value is reported as 11.6 ± 0.84. “GTGTAGTAAAATCGATGTACGTACAAATCAATTATT [XGTACX_site7662]” was tested, and the “gcPBM binding intensity (ln)” value was 11.8 ± 0.83. For “ATTTTTGTACACTTCTTTTTTTTTTTTCTTTTATGT [CACACA_negctrl_site1323]”, the “gcPBM binding intensity (ln)” value was 11.4 ± 0.68. In the case of “AGAAATTTACAAATACGTACACACATATATATATAT [XGTACX_site3141]”, the “gcPBM binding intensity (ln)” value is reported as 11.9 ± 1.4. In the case of “TTTCAAACAAAAAGACGTACACTGAAGTTATCCGTC [XGTACX_site8824]”, the “gcPBM binding intensity (ln)” value is reported as 11.8 ± 1. For “TTTTTTTCTTTTTGAGGTACGCATTATTTTATTTGT [XGTACX_site6996]”, the “gcPBM binding intensity (ln)” value was 11.3 ± 0.79. In the case of “AAGATTAAACATTGCACACAGAAATATATTTTCTAT [CACACA_site2374]”, the “gcPBM binding intensity (ln)” value is reported as 9.91 ± 0.099. “CACTTTTTTTAAATGTGTACGTATATGAAAATATCA [XGTACX_site4854]” was tested, and the “gcPBM binding intensity (ln)” value was 11.7 ± 1. For “AAGTTATTTATATATACACACAAATATAAATAATAT [CACACA_site1228]”, the “gcPBM binding intensity (ln)” value was 9.97 ± 0.014. In the case of “AAATGCGCCATGTGTACACATATATATATATATATA [CACACA_site4649]”, the “gcPBM binding intensity (ln)” value is reported as 11.5 ± 0.88. In the case of “TGTATAAATAAATGCGTACACACTAATAAAAAAAAA [CACACA_site858]”, the “gcPBM binding intensity (ln)” value is reported as 11.6 ± 0.8. For “AAATAGTTAAAAAGGCGTACACATAAATAAATAAAT [XGTACX_site2096]”, the “gcPBM binding intensity (ln)” value was 11.7 ± 0.81. With “AAATGGAAAAGGTGTACACAAAAAAAAGGGAAAAGC [CACACA_site5331]” the “gcPBM binding intensity (ln)” value was 11.7 ± 1.2. For “AAAAATGAAAGGTGTACACATACAAACATAGAAAGA [CACACA_site5020]”, the “gcPBM binding intensity (ln)” value was 11.7 ± 0.94. For “AAATATATATATTTACGTACATATATACAAATAGAG [XGTACX_site6067]”, the “gcPBM binding intensity (ln)” value was 11.4 ± 0.81. TATTCATATTTAAAGGTGCAATATTTATTTTGTACA was tested, and the “gcPBM binding intensity (ln)” value was 10.2 ± 0.18. In the case of “TTTATTTTATTTTCATGTACAAAAGGGGAATAATAA [XGTACX_site2704]”, the “gcPBM binding intensity (ln)” value is reported as 10.9 ± 0.71. For “TAGAATAATCTATAAACACACAAACACAACAAAAGA [CACACA_site7861]”, the “gcPBM binding intensity (ln)” value was 10.3 ± 0.32. In the case of “TTATTAAAAATGTATTGTACAAATTTATTAGTAAAT [XGTACX_site4799]”, the “gcPBM binding intensity (ln)” value is reported as 11 ± 0.52. With TTATAAAATTACTTGGTGCATTAGAATATTTCAATA the “gcPBM binding intensity (ln)” value was 10.1 ± 0.3. With “GTTTGGTGGTGTTTTGGTACGTACGGGGGTGTATGT [XGTACX_site1211]” the “gcPBM binding intensity (ln)” value was 11.7 ± 0.85. In the case of “AAAATTCATCCAACAAGTACATAAATATAATATTAT [XGTACX_site4596]”, the “gcPBM binding intensity (ln)” value is reported as 11.3 ± 0.79. With “TACAAATTAATATGTACACACAAATATAAATATGTA [CACACA_site7016]” the “gcPBM binding intensity (ln)” value was 11.5 ± 0.98. In the case of “TTTCTTTTTGTTCGTGTACACACATGAAATTTATAA [CACACA_site8466]”, the “gcPBM binding intensity (ln)” value is reported as 11.6 ± 0.86. “TAATGTAATACATATTGTACACATACATATATATTT [XGTACX_site7531]” was tested, and the “gcPBM binding intensity (ln)” value was 11.2 ± 0.71. “TATATATGTATGTATTGTACAATTAAAAATATGTAT [XGTACX_site3990]” was tested, and the “gcPBM binding intensity (ln)” value was 10.8 ± 0.43. “GTTAATATTTTTGGGGGTACTTAAAAAAAAAAAAAA [XGTACX_site1477]” was tested, and the “gcPBM binding intensity (ln)” value was 11.7 ± 0.91. For “ATATATTAATAATTTTGTACGCATTTCCTTTTTATT [XGTACX_site1638]”, the “gcPBM binding intensity (ln)” value was 11.5 ± 1. For “TGCACAAAATTATGCACACACCTAAAATTAATTTTT [CACACA_site5596]”, the “gcPBM binding intensity (ln)” value was 10.2 ± 0.21. For “TTCCATGTAGGACATGCATGCAGTTTTTAAAATATT [TGCATGCA_site481]”, the “gcPBM binding intensity (ln)” value was 11 ± 0.69. For “ACAAAAAAAAAAAAAATACACACACATAAAAAAAAA [TGCATGCA_negctrl_site333]”, the “gcPBM binding intensity (ln)” value was 10.1 ± 0.13. In the case of “TGCCTATTTTGGATGTGTACACATATATATATTTAT [XGTACX_site6741]”, the “gcPBM binding intensity (ln)” value is reported as 11.7 ± 0.88. For “ACAGATATACATAAAAAAAAAATAATTTTACATATA [CACACA_negctrl_site929]”, the “gcPBM binding intensity (ln)” value was 9.765 ± 0.049. “TATAGGTATGTATGTACACACAAAAAATGGAATATA [CACACA_site7704]” was tested, and the “gcPBM binding intensity (ln)” value was 11.4 ± 0.76. For “TTTTTTATTTTTTGTTATATTTATAATAATTTATGA [XGTACX_negctrl_site260]”, the “gcPBM binding intensity (ln)” value was 9.58 ± 0.071. With “ATATACATAATCTTCTTGCACTTTTTTTTTTTTTTT [GTGCAC_site9410]” the “gcPBM binding intensity (ln)” value was 10.3 ± 0.22. “TCAAAAATAAAGATCACACATATATATATATATATA [CACACA_site4381]” was tested, and the “gcPBM binding intensity (ln)” value was 10.3 ± 0.99. “TTGTAATTATTAAACACACACAAAATATATATAATA [CACACA_site2523]” was tested, and the “gcPBM binding intensity (ln)” value was 10.3 ± 0.18. “CGTTACACAAAAATATGTACATATATACATATATAT [XGTACX_site4631]” was tested, and the “gcPBM binding intensity (ln)” value was 11.1 ± 0.64. For “CTATTTTGGATGTGTACACATATATATATTTATATT [CACACA_site5706]”, the “gcPBM binding intensity (ln)” value was 11.7 ± 0.85. With “TATAAATAAATGCGTACACACTAATAAAAAAAAAAA [CACACA_site4630]” the “gcPBM binding intensity (ln)” value was 11.6 ± 1.1. With “ATGACGTAGTGGTGTACACACATGGTACCTTTATTC [CACACA_site1547]” the “gcPBM binding intensity (ln)” value was 11.6 ± 0.84. With “GATTATTTTATAAGTACACACATTTATATATAATAA [CACACA_site2573]” the “gcPBM binding intensity (ln)” value was 11.5 ± 1.1.
